Screening results: PubChem BioAssay, several laboratories
SKKanGAS inh = inhibitors of SKKanGAS S. pyogenes growth in kanamycin (SK-promoter or general growth effect). AID 1662. BacTiter-Glo, 6 h. 300,000 compounds, 1.3% hits. inhibition, % at 7.5 µM;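 active = mean replicate score, as percent of positive control median, at least 50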;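 note: strain carries kanamycin resistance gene driven by streptokinase promoter and grows in 40 µg/ml kanamycin; loss of luminescence reflects streptokinase promoter inhibition or plain growth inhibition; 0% = median of DMSO wells and 100% = positive control at its reference dose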
V-ATPase pH = alters yeast V-ATPase proton transport; 350,000 compounds, 0.37% hits; S. cerevisiae, pHLuorin cytosolic pH fluorescence; AID 504577; response, % at 10 µM; in the data active = response mostly above about 7.3%, no sharp cut-off; inactive = mostly below about 5.4%; note: actives read high
PfHsp90 set2 = inhibits growth of yeast expressing Plasmodium falciparum Hsp90; S. cerevisiae expressing PfHsp90, BacTiter-Glo ATP, 48 h; yeast lacking PDR1 and PDR3 efflux regulators; inhibition, % at 9.4 µM; 310,000 compounds, 0.32% hits; AID 504621;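 active = every replicate shows inhibition above about 80%, whatever the replicate mean, limit read from the data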;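 note: 0% = DMSO neutral controls and 100% = 20 µM radicicol positive controls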
TIM10 inh = inhibits growth of TIM10 yeast strain | 330,000 compounds, 1.4% hits | S. cerevisiae TIM10 strain growth, BacTiter-Glo luminescence, 24 h | inhibition, % at 10 µM | AID 463195;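 active = inhibition of 40% or more at the single tested concentration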;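 note: wild-type TIM10 isogenic control strain grown at permissive 25 °C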
tim10-1 inh = inhibits growth of tim10-1 mutant yeast; S. cerevisiae tim10-1 ts strain growth, BacTiter-Glo, 24 h; inhibition, % at 20 µM; 330,000 compounds, 2.2% hits; AID 463190;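 active = inhibition of at least 40%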;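 note: mutant grown at 25 °C; 0% = DMSO wells with yeast and 100% = wells holding no yeast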
tim23-1 inh = growth inhibitors of tim23-1 mutant yeast; S. cerevisiae tim23-1 growth, BacTiter-Glo luminescence, 24 h; inhibition, % at 20 µM; 330,000 compounds, 1.3% hits; AID 463212;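 active = growth inhibition of the mutant yeast at or above 50%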;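 note: temperature-sensitive mutant grown at 25 °C; plate controls were DMSO-treated mutant yeast for no effect and medium wells lacking yeast for full effect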
tim10-1 conf = confirmation of tim10-1 mutant yeast growth inhibitors; shares compounds with tim10-1 inh; S. cerevisiae tim10-1 ts strain growth, BacTiter-Glo, 24 h; inhibition, % at 20 µM; 7,400 compounds, 56% hits; AID 463213;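 active = inhibition of yeast growth at or above a set limit in either of two repeat tests at 20 µM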;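 note: tim10-1 mutant grown at permissive 25 °C to find synthetic lethal compounds; 0% = DMSO yeast wells and 100% = medium wells without yeast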
Active calls of the source: *; / = not tested or not shown. The list is not random: actives were taken first. Their share in the collection is about 4.6%.

SMILES	SKKanGAS inh	V-ATPase pH	PfHsp90 set2	TIM10 inh	tim10-1 inh	tim23-1 inh	tim10-1 conf
CN(C)c1ccc(/C=C2\Oc3ccc(C#Cc4cccc(N)c4)cc3C2=O)cc1	/	-8.9	-6.7	8.3	9.4	18.7	/
COCCCNS(=O)(=O)c1ccc(Oc2ncc(C(F)(F)F)cc2Cl)cc1	-8.8	-1.1	-32.3	2.6	24.1	25.2	/
CCCC(=O)NC(c1ccc(N(C)C)cc1)c1c(O)ccc2ccccc12 (stereo not drawn)	3.9	0.2	21.7	22.4	33.4	20.9	/
CC(=NC1CC1)C1=C(O)c2ccccc2C1=O	2.6	0.2	20.9	-4.9	-4.9	0.3	/
O=C(CCCCCN1C(=O)[C@@H]2Cc3ccccc3CN2C1=O)Nc1cccc(F)c1	-6.7	-1.3	3.8	18.5	45.2*	42.7	-10.1
CCOC(=O)C1CCCN(C(=O)c2sc3nc(-c4ccccc4)cn3c2C)C1 (stereo not drawn)	2.0	0.3	11.6	22.3	7.1	30.4	/
Cc1ccc(NC(=O)CN(C)C(=O)CSc2nccn2C)cc1	/	2.2	6.1	-1.5	-12.0	-13.6	/
COc1ccc(/C=C2\CCC/C(=C\c3ccc(OC)c(OC)c3OC)C2=O)c(OC)c1OC	-7.0	0.2	-10.1	20.5	40.7*	35.3	22.1
O=C(Oc1ccc2c(c1)O/C(=C\c1ccncc1)C2=O)c1ccccc1	-2.4	2.4	-7.5	33.2	41.8*	34.7	12.9
O=C(NC(=S)NCCC1=CCCCC1)c1cncc(Br)c1	-6.9	-1.4	-52.9	27.3	42.1*	30.0	23.9
CCCN1CCN(C(=O)C2CCN(S(=O)(=O)c3c(C)noc3/C=C/c3ccc(C)cc3)CC2)CC1	28.1	3.9	13.6	12.4	54.0*	30.4	28.2*
N#CC(C#N)=C1C=CC=CN1/C(=C\c1ccco1)C(=O)c1ccccc1	/	2.2	30.0	/	/	/	/
CSc1ccccc1NC(=S)NC1CCCCC1	2.4	-0.2	-9.7	-35.1	28.8	24.9	/
CC(C)(C)NS(=O)(=O)c1ccc(Oc2ncc(C(F)(F)F)cc2Cl)cc1	3.6	-1.3	-34.8	30.2	40.7*	33.6	38.2*
CC(C)(C)C(=O)OCc1nc(-c2ccc(Cl)cc2)cs1	18.8	0.3	-17.0	24.5	44.7*	23.0	42.0*
CC(C)C1C(=O)N(Cc2cn(Cc3ccco3)nn2)CCS(=O)(=O)N1Cc1ccc(-c2ccc(F)cc2)cc1 (stereo not drawn)	/	1.1	/	/	/	/	/
Cc1cc(C)n2c(Br)c(CN3CCCC(C)C3)nc2n1 (stereo not drawn)	1.9	-1.8	-15.0	8.3	11.7	3.1	/
COc1ccccc1N1CCN(C(=O)c2cc(-c3ccc(F)cc3)[nH]c2C)CC1	2.3	-2.9	3.2	14.5	43.0*	40.1	40.5*
CCc1ccc(NC(=O)C(C)Sc2nnc(CN3CCCC3)o2)cc1 (stereo not drawn)	/	5.0	-14.8	7.6	-13.8	-3.8	/
S=c1nc(Cc2ccccc2)[nH]c2ccccc12	5.1	4.3	-21.1	31.2	42.7*	27.7	11.6
O=C1CC(SCc2nc3ccccc3[nH]2)C(=O)N1c1ccc(Cl)cc1 (stereo not drawn)	15.7	3.2	6.8	21.2	32.0	36.1	/
Cc1ccc(F)cc1NCC(=O)Nc1ccc(Cl)cc1F	-18.9	-1.0	3.4	13.2	9.5	13.0	/
C/C(=N\OCc1ccc(C#N)cc1)c1ccc(S(=O)(=O)N(C)C)cc1	-5.1	0.5	-4.3	10.3	42.3*	33.2	41.2*
Cc1nn(-c2ccc(F)cc2F)c2c1-c1nc(N3CCCC3)ncc1CC2	-6.6	2.4	-13.7	35.5	45.4*	27.8	20.0
COc1ccc(/C=C2\CCCC3C2=NC(=S)NC3c2ccc(OC)cc2)cc1 (stereo not drawn)	13.2	-4.0	-8.4	24.0	46.1*	49.5	28.3
SMILES	SKKanGAS inh	V-ATPase pH	PfHsp90 set2	TIM10 inh	tim10-1 inh	tim23-1 inh	tim10-1 conf
CC1CCCN(S(=O)(=O)c2ccc(S(=O)(=O)N3CCCC3)cc2)C1 (stereo not drawn)	1.3	-0.2	-3.9	6.1	-25.8	-9.9	/
Cc1ccccc1-n1nnnc1SCC(=O)c1c(N)n(C2CC2)c(=O)[nH]c1=O	/	1.2	-2.0	-1.1	-1.3	2.2	/
N#Cc1ccccc1Cn1c(=O)n(C2CCCC2)c(=O)c2ccccc21	2.0	3.0	-8.3	24.0	46.1*	41.4	38.0*
C/C(=N\NC(=O)c1cc(-c2cccs2)nc2ccccc12)c1ccccn1	90.5*	-2.0	1.3	32.3	66.9*	40.4	48.0*
O=C1N/C(=N\N=C\c2cccs2)SC1Cc1cccc(Cl)c1 (stereo not drawn)	-15.8	7.2	-13.5	-0.1	28.8	18.1	/
COc1ccc(-c2c(C(F)(F)F)nn(C)c2NC(=O)CSCC(=O)O)cc1	1.4	-0.8	/	-2.3	-8.1	-8.0	/
C#CCn1c(=NC(=O)c2cc(Cl)sc2Cl)sc2cc(S(N)(=O)=O)ccc21	49.7*	-7.1	-29.8	22.1	46.8*	30.3	33.4*
COc1cc2c(cc1NC(=O)Nc1ccc(C)cc1)oc1ccccc12	3.2	-3.2	36.0	29.9	43.0*	12.8	41.4*
O=C(c1ccccc1)c1c2c(cc3sc4ccccc4[n+]13)-c1cccc3cccc-2c13	/	-0.9	-25.0	/	/	/	/
COCCCNc1c2c3c(cccc3[nH]c1=O)C(=O)c1ccccc1-2	/	-0.7	20.6	31.0	40.5*	15.7	22.9
CC[n+]1c(/C=C2/C=C(C)CC(C)C2)sc2ccccc21 (stereo not drawn)	-8.2	-0.6	-1.7	39.1	47.6*	31.7	26.5
CN1CCN(S(=O)(=O)c2cccc(C(=O)Oc3cccc(Br)c3)c2)CC1	-5.2	-7.5	-17.2	22.9	40.6*	48.6	20.6
O=C(Nc1nc2ccc(F)cc2s1)c1cccs1	8.5	0.3	1.9	33.9	41.4*	36.0	31.9*
O=C(O)CCCc1ccc2ccc3cccc4ccc1c2c34	-10.2	-2.0	-22.9	18.6	43.4*	42.2	24.8
NC(=O)CSc1nnc(-c2ccccc2Br)n1-c1cccc(C(F)(F)F)c1	1.4	-3.0	8.7	8.5	9.2	14.8	/
O=S(=O)(Nc1ccc(-c2nc3cccnc3s2)cc1)c1cccs1	3.6	3.6	-4.1	4.1	9.6	14.4	/
CC1Cc2ccccc2N1C(=O)COC(=O)c1c2c(nc3ccccc13)CCCCC2 (stereo not drawn)	5.3	4.4	10.6	35.1	40.8*	34.5	36.4*
CC1CCN(C(=O)COC(=O)CCc2c[nH]c3ccccc23)CC1	-6.2	1.6	2.1	6.4	-7.6	13.6	/
